The panel holds about 83,000 compounds, 20% with a hit somewhere; the sample as a whole holds those more often.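 The endpoint reported here, percent growth, reads 100 for growth as untreated, 0 for no net growth and -100 for all cells dead.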 Calls of active or inactive are those of the source. Rule for the calls: active = growth percent below 10; inactive = the rest.
Assays:
Assay in all cases: NCI-60 one-dose screen, 48 h (100 = growth as untreated, 0 = no growth, -100 = all killed)
Conditions in all cases: 10 µM unless noted
[1] = tested on: BT-549 breast
[2] = tested on: MDA-MB-435 melanoma
[3] = tested on: SW-620 colon
[4] = tested on: MCF7 breast
[5] = tested on: HCT-116 colon
[6] = tested on: HCC-2998 colon
[7] = tested on: KM12 colon

Measured: growth

CCCCCCCCSc1ncnc2c1ncn2CO
inactive: [1] 84.6% | [2] 82.6% | [3] 93.8% | [4] 75.7% | [5] 66.8% | [6] 109% | [7] 88.2%

COc1cc(C(=O)/C=C/c2cccnc2Nc2ccccc2)cc(OC)c1OC
active: [1] -55.5% | [2] -23.3% | [3] -84% | [4] -73% | [5] -94.9% | [6] -76.7% | [7] -88.2%

COc1ccc2c(c1)nc(N)c1c3cc(OC)c(OC)cc3cn21
inactive: [1] 79.8% | [3] 34.5% | [4] 17.5% | [5] 27.7% | [6] 54.5% | [7] 26.9%
active: [2] -26.7%

CCOC(=O)c1c2c(c(C)n1Cc1ccccc1)-c1nc(N)ncc1CC2
inactive: [1] 162% | [2] 136% | [3] 104% | [4] 106% | [5] 90.7% | [6] 97.4% | [7] 100%

O=C(C(Br)Br)C(Br)C(Br)c1ccccc1 (configuration not stated)
active: [3] -46.9%
inactive: [1] 95.8% | [2] 82.3% | [4] 69.7% | [5] 24.7% | [6] 112% | [7] 102%

COC(=O)CCC1=C(C)/C(=C/c2[nH]c(-c3ccc[nH]3)cc2OC)N=C1C
active: [2] -13.5% | [3] 8.99% | [4] 1.82% | [5] -61.8% | [6] 9.8% | [7] 5.49%
inactive: [1] 14.3%

CN1C(=O)/C(=C/c2nc(-c3cccc(F)c3)n3ccccc23)c2ccccc21
inactive: [1] 90.9% | [2] 93.6% | [3] 84.6% | [4] 44.3% | [5] 44.5% | [6] 99.4% | [7] 94.1%

Cc1ccc2c(c1)C(=O)/C(=C/c1ncc([N+](=O)[O-])n1C)O2
active: [1] -25.9% | [2] -80.6% | [3] -32.5% | [4] -1.55% | [5] 7.67% | [6] -44% | [7] -48.4%

COc1ccc(-n2nc3c(c2-c2ccc(OC)c(OC)c2)-c2oncc2CC3)cc1
inactive: [1] 77.5% | [2] 78.6% | [3] 99% | [4] 80.8% | [5] 87.9% | [6] 104% | [7] 77.7%

C=C(C)[C@@H]1C[C@H](O)Cc2cc(Cl)cc(Cl)c2N1
inactive: [1] 105% | [2] 105% | [3] 105% | [4] 103% | [5] 99.5% | [6] 105% | [7] 107%

CC12CCC3C(CCC4CC(=O)/C(=C\O)CC43C)C1CCC(=O)O2 (configuration not stated)
inactive: [1] 112% | [2] 110% | [3] 110% | [4] 102% | [5] 100% | [6] 101% | [7] 115%

COc1ccc(C(=O)Nc2nc(-c3ccc(Cl)cc3)cs2)cc1
inactive: [1] 105% | [2] 97.7% | [3] 96.3% | [4] 92.9% | [5] 109% | [6] 112% | [7] 99.2%

O=C(CSc1nc2c(n1Nc1ccccc1)-c1ccccc1SC2)Nc1nc(-c2ccc(Cl)cc2)cs1
inactive: [1] 93.9% | [2] 61% | [3] 28.2% | [4] 68.9% | [5] 36.9% | [6] 102% | [7] 48.5%

O=Cc1c[nH]c2ccc(NC(=O)OCc3ccccc3)cc12
inactive: [1] 21.4% | [2] 115% | [3] 121% | [4] 100% | [5] 98.9% | [6] 96.2% | [7] 123%

Cc1cc(C(C)(C)C)cc(C)c1CC1=NCCN1
inactive: [1] 98.3% | [2] 100% | [3] 108% | [4] 113% | [5] 112% | [6] 96.4% | [7] 103%

O=C(CN1CCCCC1)Sc1nnc2sc3ccccc3n12
inactive: [1] 104% | [2] 111% | [3] 101% | [4] 92.9% | [5] 95.3% | [6] 116% | [7] 104%

O=C(Nc1ccc(C2=NCCCN2)cc1)Nc1ccc(C2=NCCCN2)cc1
inactive: [1] 100% | [2] 95.3% | [3] 99.4% | [4] 94% | [5] 67.4% | [6] 117% | [7] 100%

CC(=O)Oc1ccc(C23c4ccccc4C2(OC(C)=O)c2cc(OC(C)=O)ccc23)cc1 (configuration not stated)
inactive: [1] 106% | [2] 97.9% | [3] 80.3% | [4] 49.5% | [5] 61.6% | [6] 59.2% | [7] 46.2%

Cn1cc(-c2csc(-c3cn(C)c4ncccc34)n2)c2cccnc21
inactive: [1] 93.6% | [2] 75.8% | [3] 92.4% | [4] 91.6% | [5] 95% | [6] 99.2% | [7] 96.4%

COc1ccc2nc3cc(Cl)ccc3c(N3CCN(c4ccnc(Nc5ccc(F)cc5)n4)CC3)c2c1
inactive: [1] 88.3% | [2] 74.5% | [3] 89.2% | [4] 48.8% | [5] 41.4% | [6] 79.5% | [7] 79.1%

CCOc1cccc(C2CC(=O)Nc3cc4c(cc32)OCO4)c1 (configuration not stated)
inactive: [1] 82.4% | [2] 29.2% | [3] 84.2% | [4] 82.8% | [5] 80.7% | [6] 86.4% | [7] 72.3%

O=C1NC(=O)/C(=C\c2ccccc2)C2=C1CCCC2
inactive: [1] 35% | [5] 18.8% | [6] 123% | [7] 18%
active: [2] -76.3% | [3] -50.2% | [4] -49%

Cc1c(C(N)=O)sc2c1c(=O)n(Cc1ccccc1)c1nnc(SCC(=O)Nc3ccc(Cl)cc3)n21
active: [5] 2.83%
inactive: [1] 67.7% | [2] 40.7% | [3] 35.6% | [4] 31.6% | [6] 18.1% | [7] 55.3%

COc1ccc2c(c1)C(=O)c1c-2c(OCCCN(C)C)nc2cc(Br)ccc12
inactive: [1] 89.7% | [2] 90.2% | [3] 35.7% | [4] 18.5% | [5] 56.8% | [6] 69.6% | [7] 69.7%

COc1cc(C2CC(c3ccc(C)cc3)=NN2C(C)=O)ccc1Oc1ccnc2cc(Cl)ccc12 (configuration not stated)
inactive: [1] 59.1% | [2] 100% | [3] 66.3% | [4] 73.6% | [5] 52.8% | [6] 83.3% | [7] 85.3%

O=C(Nc1nc2ccccc2s1)c1cc(-c2ccc(F)cc2)n2nc(-c3ccccc3)cc2n1
inactive: [1] 79% | [2] 86.5% | [3] 67.8% | [4] 69.3% | [5] 45.8% | [6] 97.5% | [7] 68.7%

CCCCCCCC/C=C/CCCCCCCC1=NC(C)(C)CN1CCO
inactive: [1] 78.1%
active: [2] -31.9% | [3] -66.3% | [4] -55.5% | [5] -68% | [6] -86.6% | [7] -68.5%

COc1ccc(OC)c2c1[nH]c(=O)c1c3ccccc3cn21
active: [1] -11.6% | [2] -97.9% | [3] -59.8% | [4] -78.5% | [5] -71.5% | [6] -77.4% | [7] -52.6%

CCCCCCCCCCCCCCCCN=C(CC(=O)O)C(=O)O
inactive: [1] 101% | [2] 96.7% | [3] 101% | [4] 86.5% | [5] 87.2% | [6] 104% | [7] 100%

CCCc1cccc(CCC)c1O
inactive: [1] 117% | [2] 106% | [3] 104% | [4] 113% | [5] 115% | [6] 100% | [7] 112%

CCn1c2c(c3ccccc31)SC1c3cccn3CCN1C2=S (configuration not stated)
inactive: [1] 140% | [2] 91.5% | [3] 95.2% | [4] 53.8% | [5] 98.2% | [6] 99.6% | [7] 96.4%

O=C(/C=C/c1ccccc1Cl)c1ccc(O)cc1
active: [7] 6.77%
inactive: [1] 55.8% | [2] 25.1% | [3] 40.9% | [4] 15% | [5] 13.3% | [6] 113%

c1ccc2cc(C[n+]3ccn(CCCCCCCn4cc[n+](Cc5ccc6ccccc6c5)c4)c3)ccc2c1
inactive: [1] 16.7% | [2] 32.7% | [3] 74.2% | [4] 35.1% | [5] 32.7% | [6] 49.3% | [7] 28.7%

CC1CC(C)/C(=N/NC(N)=O)C(C(O)CC2CCC(=O)NC2=O)C1 (configuration not stated)
inactive: [1] 53.1% | [2] 34.3% | [3] 34.3% | [4] 36.7% | [5] 24% | [6] 58.8% | [7] 32.3%

O=c1[nH]c(Cl)nc2c1cnn2-c1ccccc1
inactive: [1] 52.9% | [2] 52.4% | [3] 50.6% | [4] 84.3% | [5] 31% | [6] 91.2% | [7] 18.6%

COc1ccc(C(=O)COc2cccc(/C=C3\Oc4ccc5ccccc5c4C3=O)c2)cc1
inactive: [2] 94.7% | [3] 19% | [4] 10.1% | [5] 29% | [6] 60% | [7] 97.9%
active: [1] -96.9%

From PubChem BioAssay (NCI)
